Assay results as given in ChEMBL document CHEMBL1157539, “Thousands of chemical starting points for antimalarial lead identification” (Nature, 2010).

Each compound was assayed on HepG2 (assay: GSK_TCMDC: Percent inhibition of human HepG2 cell line. Test compounds present at 10uM.).
Type: functional

In order of falling Inhibition:
1. CCN(CC)CCCNc1nccc(N2CCc3ncnc(Nc4ccc(OCc5cccc(F)c5)c(Cl)c4)c3C2)n1  100%
2. COc1cc2nc(NCCc3ccccc3)nc(NCCc3ccccc3)c2cc1OC  99%
3. CC(NCCc1cccc(Cl)c1)C(O)c1ccc(OCCCCCCOc2ccc(C(O)C(C)NCCc3cccc(Cl)c3)cc2)cc1 (stereo not given)  96%
4. O=[N+]([O-])c1ccc(/C=N/O)nc1  80%
5. CC(C)C[C@H](NC(=O)c1cc2ccccc2s1)C(=O)N[C@H]1CCN(Cc2ccc(OC3CCN(C)C3)c(Cl)c2)C1.O=C(O)C(F)(F)F (stereo not given in full)  68%
6. CCN1CCC(N(Cc2ccc(-c3ccc(C(F)(F)F)cc3)cc2)C(=O)Cn2c(CCc3cccc(F)c3F)cc(=O)c3ccc(OCc4ccccc4)cc32)CC1.O=C(O)C(O)C(O)C(=O)O  60%
7. Cn1ccc2c3c(N)nc(N)nc3ccc21  59%
8. CC(C)CCNC(=O)c1cnc2c(O)cccc2c1Nc1cccc(NC(=O)c2ccc(F)cc2)c1.O=C(O)C(F)(F)F  51%
9. COc1cc2c(cc1OC)CC(NCCCCCCNCCc1ccc(Cl)cc1)CC2.Cl (stereo not given)  50%
10. O=C(Nc1ccc(Cl)cc1)c1ccc(CN2CCCN(Cc3ccsc3)CC2)cc1.O=C(O)C(F)(F)F  48%
11. COc1ccc(-c2ccccc2CNc2nc(NCCc3ccc(O)cc3)nc(N3CCNCC3)n2)cc1.O=C(O)C(F)(F)F  48%
12. OCCn1c(CNCCCNc2nc3ccccc3[nH]2)cc2c(Cl)cc(Cl)cc21  29%
13. COCCN1CCC(N(CC2(O)CCN(c3ccc(C(F)(F)F)cc3)CC2)C(=O)Cn2c(SCc3cccc(F)c3F)cc(=O)c3ccccc32)CC1  29%
14. O=C(Nc1cccc(CN2CCCN(Cc3cccc(O)c3)CC2)c1)c1ccc(-c2ccccc2)cc1.O=C(O)C(F)(F)F  28%
15. O=C(Nc1ccc(C(F)(F)F)cc1)c1cccc(S(=O)(=O)NCC2CCCN(CC3CCCCC3)C2)c1.O=C(O)C(F)(F)F (stereo not given)  27%
16. O=C(Nc1ccc(Cl)cc1)N[C@H]1CCN(CCCCCNC(=O)C2CC2c2ccc(Cl)c(Cl)c2)C1 (stereo not given in full)  24%
17. Cc1cc(Nc2ccc(O)cc2)nc2cccc(O)c12  22%
18. O=C(O)C(F)(F)F.c1cc(CNCCc2ccncc2)cc(-c2cccc(-c3nc4ccccc4[nH]3)c2)c1  21%
19. Cc1nc(-c2cccc(C(=O)NC3CCC(CCN4CCc5ccc(-c6cccnc6)cc5CC4)CC3)c2)no1.Cl (stereo not given)  17%
20. COc1cccc(CNC(=O)c2cccc(-c3ccc(CN4CCC(N5CCCC5)CC4)cc3)n2)c1.O=C(O)C(F)(F)F  16%
21. O=C(/C=C/c1ccc(Cl)c(Cl)c1)NC1CCC(CN2CCC(c3c[nH]c4ccncc34)CC2)CC1 (stereo not given)  16%
22. CCCCOc1ccc(N2C(N)=NC(N)=NC2(C)C)cc1.Cl  16%
23. CC(CN(C)C)C(=O)Nc1ccc(-c2ccc(-c3nc4cc(C(F)(F)F)ccc4[nH]3)cc2)cc1 (stereo not given)  14%
24. Nc1cccc(CNCc2cccc(-c3csc(-c4nc5ccccc5[nH]4)c3)c2)c1.O=C(O)C(F)(F)F  13%
25. CCOc1ccc(OCC)c(N2CCN(CCCCNC(=O)c3ccc(NC(=O)c4ccc(Cl)cc4)cc3)CC2)c1  13%
26. O=C(COc1cccc([N+](=O)[O-])c1)Nc1ccc(-c2nc3ccccc3[nH]2)cc1  12%
27. CCCCN(C(=O)c1ccccc1Cl)c1nnc(-c2ccccc2C)s1  12%
28. O=C(NC1CC1)c1ccc(N2CCC(Cc3ccccc3)CC2)c([N+](=O)[O-])c1  12%
29. COc1cc2nc(N3CCC(c4ccccc4)CC3)nc(NCc3ccc(=O)[nH]c3)c2cc1OC  12%
30. COc1cc(SC)c(Br)cc1-c1nc2ccncc2[nH]1  5%
31. Cc1nc(-c2nc(N3CCOCC3)ncc2-c2ccsc2)sc1C  5%
32. CCC(C)CN1CCN(c2cc(NC(=O)c3cccs3)ccn2)C(C)C1.O=C(O)C(F)(F)F (stereo not given)  5%
33. CC(=O)Nc1ccc(Nc2cc(C)nc(Nc3ccc(NC(C)=O)cc3)n2)cc1  4%
34. COc1ccc(C2N=C(N)N=C(N)N2c2ccc(Cl)cc2)cc1OC.Cl (stereo not given)  4%
35. CCCOc1ccc(NC(=O)c2cccs2)cc1Cl  1%
36. CCOc1ccc(N(CC)S(=O)(=O)c2cc(Br)cc3c2N(C(=O)C2CC2)CC3)cc1  0%
37. OC(CNCc1ccccc1Oc1ccccc1)c1cc(Br)cs1 (stereo not given)  0%
38. Clc1cccc(C23N/C(=N\c4nc5ccccc5[nH]4)NC2(c2ccccc2)N/C(=N\c2nc4ccccc4[nH]2)N3)c1 (stereo not given)  0%
39. CN1CCc2cc(I)c(O)cc2C1Cc1ccccc1Cl.Cl (stereo not given)  0%
40. Cc1cc(=NN=Cc2ccccc2Cl)c2ccccc2[nH]1  0%
